Outcome and AC50 data for six compounds are collected here from PubChem BioAssay (EPA / NIEHS).

Molecules are shown by their SMILES. The source made the active and inactive calls. The calls were made as follows: active = hit-call score of the fitted dose curve at least 0.9, where 1 is the maximum; inactive = score below 0.9.

For experiment [1], the target named is Transcription factor E2F1 (Homo sapiens) (UniProt Q01094). In words: ATG_E2F_CIS: Attagene CIS-FACTORIAL HepG2 Assay for human E2F Transcription Factor 1 (AID 2282935). Conditions: HepG2 Attagene cis-reporter, E2F reporter RNA transcripts; actives raise or lower the signal. The method in brief: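 Transient MRTU transfection of HepG2; 24 h compound exposure; RNA → oligo(dT) RT → PCR → FAM label → HpaI cut → CE fluorescence. Gain/loss of signal fit against DMSO.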

Experiment [2] can be described thus: ATG_E_Box_CIS: Attagene CIS-FACTORIAL HepG2 Assay for human Enhancer Box (E-box) (AID 2282936). Conditions: HepG2 E-box cis-reporter transcription, actives raise or lower the signal. The method, boiled down: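 Transiently transfected HepG2, endogenous TF-driven reporters, 24 h dosing. Readout: RT-PCR plus capillary electrophoresis of fluorescent reporter fragments. Gain or loss of signal fitted bidirectionally against DMSO baseline.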

Experiment [3] is described as follows: ATG_EGR_CIS: Attagene CIS-FACTORIAL HepG2 Assay for human Early Growth Response 1 (EGR1) (AID 2282938). Conditions: HepG2 Attagene CIS-FACTORIAL EGR reporter mRNA; actives raise or lower the signal. The method in brief:
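Activity is taken as induction or loss of reporter mRNA versus DMSO, fitted bidirectionally. Transcripts from cis-regulated reporter units in transiently transfected HepG2 were measured after 24 h by RT-PCR with capillary electrophoresis.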

Experiment [4] in a line: ATG_M_19_CIS: Attagene CIS-FACTORIAL HepG2 Assay for M19 Transcription Factor (Internal Marker) (AID 2282939). Conditions: HepG2 Attagene CIS-FACTORIAL M19 internal marker reporter; actives raise or lower the signal. The method in brief:
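Following a 24 h exposure, RNA from transfected HepG2 cells was reverse-transcribed, PCR-amplified with reporter-specific primers, end-labelled with 6-FAM and HpaI-digested before capillary separation. Values represent gain or loss versus DMSO.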

The nature of experiment [5]: ATG_ERE_CIS: Attagene CIS-FACTORIAL HepG2 Assay for Estrogen Response Element (ERE) (AID 2282940). Conditions: HepG2 ERE cis-reporter, Attagene RNA transcript; actives raise or lower the signal. The method, boiled down: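 HepG2, transient cis-reporter units, 24 h exposure. RNA isolated, oligo(dT) RT, reporter-specific PCR, FAM extension, HpaI cut, CE detection. Gain/loss-of-signal vs DMSO.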

Experiment [6] in a line: ATG_Ets_CIS: Attagene CIS-FACTORIAL HepG2 Assay for human Erythroblast Transformation Specific (ETS) (AID 2282941). Conditions: HepG2 ETS cis-reporter transcription, actives raise or lower the signal. The method in brief:
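RT-PCR/capillary electrophoresis fluorescence read-out of reporter mRNA; HepG2 transient multi-reporter transfection; 24 h compound exposure; gain or loss of signal fitted bidirectionally relative to DMSO.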

Experiment [7] has as its target Hepatocyte nuclear factor 3-beta (Homo sapiens) (UniProt Q9Y261). The experiment is described as follows: ATG_FoxA2_CIS: Attagene CIS-FACTORIAL HepG2 Assay for human Forkhead box A2 (FOXA2) (AID 2282942). Conditions: HepG2 cis-reporter transcription factor activity, 24 h; actives raise or lower the signal. The method in brief:
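Reporter transcript induction is measured by fluorescence after capillary electrophoresis of RT-PCR products from HepG2 cells exposed 24 h. Cis-regulated reporter units report endogenous factor activity; curves fitted both directions against DMSO.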

Experiment [8] is described as follows: ATG_FoxO_CIS: Attagene CIS-FACTORIAL HepG2 Assay for human Forkhead box O (FoxO) (AID 2282943). Conditions: HepG2 Attagene cis-reporter, FoxO element, mRNA; actives raise or lower the signal. The method in brief:
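Read-out: fluorescence of 6-FAM-labelled reporter cDNA fragments resolved by capillary electrophoresis. Transiently transfected HepG2 cells were dosed for 24 h; activity fitted in both directions relative to DMSO controls.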

A short description of experiment [9]: ATG_GATA_CIS: Attagene CIS-FACTORIAL HepG2 Assay for human GATA Binding Protein (AID 2282944). Conditions: HepG2 GATA cis-element reporter, Attagene multiplex mRNA; actives raise or lower the signal. The method, boiled down: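 DMSO serves as negative control and baseline for bidirectional fitting of reporter mRNA changes. HepG2 cells bearing transiently transfected cis-promoter reporters were exposed 24 h; transcripts detected via RT-PCR and capillary electrophoresis.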

Experiment [10] in a line: ATG_GLI_CIS: Attagene CIS-FACTORIAL HepG2 Assay for human Zinc Finger Protein GLI1 (AID 2282945). Conditions: HepG2, Attagene cis-factorial reporter mRNA, GLI element; actives raise or lower the signal. The method, boiled down:
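Transiently transfected HepG2 cells report endogenous transcription factor activity via cis-element-driven reporter units. After 24 h compound exposure, reporter mRNA was measured by RT-PCR with capillary electrophoresis; bidirectional fitting against DMSO baseline.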

The nature of experiment [11]: ATG_ISRE_CIS: Attagene CIS-FACTORIAL HepG2 Assay for human Interferon Regulatory Factor 1 (IRF1) binding to an Interferon-Stimulated Response Element (ISRE) (AID 2282948). Conditions: HepG2 ISRE cis-reporter (Attagene), mRNA transcription readout; actives raise or lower the signal. The method in brief: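 Read-out: fluorescent RT-PCR products resolved by capillary electrophoresis, reporting endogenous transcription factor activity via ISRE-driven reporter mRNA in transfected HepG2 cells dosed for 24 h; gain or loss fitted relative to DMSO.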

Experiment [12] is described as follows: ATG_M_32_CIS: Attagene CIS-FACTORIAL HepG2 Assay for M32 Transcription Factor (Internal Marker) (AID 2282949).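 Also: background control marker of the multiplexed CIS panel rather than a real target.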 Conditions: HepG2 Attagene cis-factorial M32 reporter, mRNA; actives raise or lower the signal. The method in brief:
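Using DMSO as baseline, bidirectional curve fits were applied to reporter mRNA signals. These came from transiently transfected HepG2 cells exposed for 24 h, with RNA analysed by RT-PCR, FAM primer extension, HpaI digestion and CE.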

Experiment [13] can be described thus: ATG_M_06_CIS: Attagene CIS-FACTORIAL HepG2 Assay for M06 Transcription Factor (Internal Marker) (AID 2282950). Conditions: HepG2 Attagene CIS-FACTORIAL M06 internal marker reporter; actives raise or lower the signal. The method in brief: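 Fluorescence-labelled RT-PCR products from cis-promoter reporter units, cut with HpaI and resolved by capillary electrophoresis, give the signal. Cells are human HepG2, dosed for 24 h. Serves as background control, fitted relative to DMSO.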

Experiment [14] addresses Hypoxia-inducible factor 1-alpha (Homo sapiens) (UniProt Q16665). The experiment is described as follows: ATG_HIF1a_CIS: Attagene CIS-FACTORIAL HepG2 Assay for human Hypoxia Inducible Factor 1 (HIF1A) (AID 2282951). Conditions: HepG2 Attagene cis-factorial HIF1a reporter transcription; actives raise or lower the signal. The method in brief: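 Fluorescence intensity of capillary-separated, 6-FAM-labelled reporter amplicons gives mRNA induction in HepG2 cells carrying transfected cis-promoter reporter units; cells exposed 24 h, responses fitted up or down from DMSO.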

Experiment [15] has as its target Hepatocyte nuclear factor 6 (Homo sapiens) (UniProt Q9UBC0). The experiment is described as follows: ATG_HNF6_CIS: Attagene CIS-FACTORIAL HepG2 Assay for human Hepatocyte Nuclear Factor 6 (HNF6) (AID 2282952). Conditions: HepG2 Attagene cis-factorial HNF6 reporter transcription; actives raise or lower the signal. The method, boiled down: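 First, HepG2 cells were transfected with the multiplexed cis reporter library and dosed with chemical for 24 h. Next, RNA was reverse-transcribed, PCR-amplified and fluorescently labelled. Finally, HpaI-digested fragments were read by capillary electrophoresis.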

The target in experiment [16] is Bile acid receptor (Homo sapiens) (UniProt Q96RI1). In words: ATG_IR1_CIS: Attagene CIS-FACTORIAL HepG2 Assay for human Nuclear Receptor Subfamily 1 Group H Member 4 (NR1H4), IR1 submotif (AID 2282946). Conditions: IR1 reporter transcription, actives raise or lower the signal. The method in brief: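 Fluorescence of capillary-separated, HpaI-digested RT-PCR reporter products gave IR1-element mRNA induction in HepG2 cells 24 h after dosing. Endogenous transcription factors drove the cis-regulated reporters; activity was fitted bidirectionally against DMSO.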

Experiment [17] can be described thus: ATG_MRE_CIS: Attagene CIS-FACTORIAL HepG2 Assay for human Metal Responsive Element (MRE) (AID 2282954). Conditions: HepG2 MRE cis-reporter transcription, Attagene multiplex; actives raise or lower the signal. The method in brief:
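RT-PCR/capillary electrophoresis readout of reporter mRNA, 24 h post-dosing, in HepG2 cells transfected with multiplexed cis-regulated reporter constructs. Gain or loss of signal fitted bidirectionally against DMSO baseline.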

Experiment [18] addresses Heat shock factor protein 1 (Homo sapiens) (UniProt Q00613). The experiment is described as follows: ATG_HSE_CIS: Attagene CIS-FACTORIAL HepG2 Assay for human Heat Shock Transcription Factor 1 (HSE) (AID 2282953). Conditions: HepG2 HSE cis-reporter, Attagene RNA transcription; actives raise or lower the signal. The method, boiled down: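 After a 24 h incubation with test chemical, transfected HepG2 cells were harvested for RNA; reporter transcripts were measured by RT-PCR and capillary electrophoresis. Values reflect gain or loss of signal relative to DMSO.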

Experiment [19] in a line: ATG_GRE_CIS: Attagene CIS-FACTORIAL HepG2 Assay for human Glucocorticoid Response Elements (GRE) (AID 2282947). Conditions: HepG2 GRE cis-reporter, Attagene multiplex mRNA; actives raise or lower the signal. The method, boiled down:
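Read-out: fluorescent reporter-transcript fragments separated by capillary electrophoresis after RT-PCR. Transiently transfected HepG2 cells carrying cis-element-driven reporter units were dosed for 24 h; gain or loss of signal fitted against DMSO control.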

Chain of Hepatocyte nuclear factor 3-beta (Homo sapiens) (Q9Y261 whole entry, looked up): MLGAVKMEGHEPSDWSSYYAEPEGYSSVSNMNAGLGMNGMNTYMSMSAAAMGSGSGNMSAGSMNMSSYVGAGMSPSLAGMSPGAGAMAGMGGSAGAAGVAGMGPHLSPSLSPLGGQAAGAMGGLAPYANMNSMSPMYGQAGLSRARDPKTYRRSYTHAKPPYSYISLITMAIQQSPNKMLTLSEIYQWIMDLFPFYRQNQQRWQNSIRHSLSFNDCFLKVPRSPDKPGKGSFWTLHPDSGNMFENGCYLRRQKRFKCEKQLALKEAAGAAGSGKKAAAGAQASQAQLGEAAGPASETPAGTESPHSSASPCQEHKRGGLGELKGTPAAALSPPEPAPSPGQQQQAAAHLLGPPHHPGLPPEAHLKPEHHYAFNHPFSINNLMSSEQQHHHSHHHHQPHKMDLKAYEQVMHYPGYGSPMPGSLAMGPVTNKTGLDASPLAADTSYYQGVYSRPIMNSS
Chain of Transcription factor E2F1 (Homo sapiens) (Q01094 whole entry, looked up): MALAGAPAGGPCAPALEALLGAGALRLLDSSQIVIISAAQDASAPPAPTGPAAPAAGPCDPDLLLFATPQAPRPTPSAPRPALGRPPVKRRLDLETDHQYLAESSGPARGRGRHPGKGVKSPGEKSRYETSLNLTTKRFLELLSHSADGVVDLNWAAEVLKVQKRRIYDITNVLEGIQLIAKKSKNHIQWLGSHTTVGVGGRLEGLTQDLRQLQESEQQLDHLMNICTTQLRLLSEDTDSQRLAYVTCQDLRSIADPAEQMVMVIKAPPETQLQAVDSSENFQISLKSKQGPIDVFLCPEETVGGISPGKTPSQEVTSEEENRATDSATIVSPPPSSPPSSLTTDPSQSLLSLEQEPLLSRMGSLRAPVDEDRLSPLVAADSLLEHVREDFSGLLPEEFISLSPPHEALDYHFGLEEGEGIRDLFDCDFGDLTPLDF
Chain of Hepatocyte nuclear factor 6 (Homo sapiens) (Q9UBC0 whole entry, looked up, the tested form may be a part): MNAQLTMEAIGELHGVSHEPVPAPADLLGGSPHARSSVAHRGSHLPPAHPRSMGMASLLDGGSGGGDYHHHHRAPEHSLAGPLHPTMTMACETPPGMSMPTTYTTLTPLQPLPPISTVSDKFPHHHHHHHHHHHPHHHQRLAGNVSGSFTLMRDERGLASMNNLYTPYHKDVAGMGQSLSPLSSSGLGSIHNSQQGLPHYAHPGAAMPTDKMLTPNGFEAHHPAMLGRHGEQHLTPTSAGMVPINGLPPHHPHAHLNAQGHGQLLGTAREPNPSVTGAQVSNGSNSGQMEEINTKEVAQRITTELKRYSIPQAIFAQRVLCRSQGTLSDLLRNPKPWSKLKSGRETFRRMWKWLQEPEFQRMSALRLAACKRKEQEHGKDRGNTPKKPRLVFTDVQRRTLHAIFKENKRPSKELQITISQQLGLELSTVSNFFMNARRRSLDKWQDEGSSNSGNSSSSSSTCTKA
Chain of Hypoxia-inducible factor 1-alpha (Homo sapiens) (Q16665 whole entry, looked up): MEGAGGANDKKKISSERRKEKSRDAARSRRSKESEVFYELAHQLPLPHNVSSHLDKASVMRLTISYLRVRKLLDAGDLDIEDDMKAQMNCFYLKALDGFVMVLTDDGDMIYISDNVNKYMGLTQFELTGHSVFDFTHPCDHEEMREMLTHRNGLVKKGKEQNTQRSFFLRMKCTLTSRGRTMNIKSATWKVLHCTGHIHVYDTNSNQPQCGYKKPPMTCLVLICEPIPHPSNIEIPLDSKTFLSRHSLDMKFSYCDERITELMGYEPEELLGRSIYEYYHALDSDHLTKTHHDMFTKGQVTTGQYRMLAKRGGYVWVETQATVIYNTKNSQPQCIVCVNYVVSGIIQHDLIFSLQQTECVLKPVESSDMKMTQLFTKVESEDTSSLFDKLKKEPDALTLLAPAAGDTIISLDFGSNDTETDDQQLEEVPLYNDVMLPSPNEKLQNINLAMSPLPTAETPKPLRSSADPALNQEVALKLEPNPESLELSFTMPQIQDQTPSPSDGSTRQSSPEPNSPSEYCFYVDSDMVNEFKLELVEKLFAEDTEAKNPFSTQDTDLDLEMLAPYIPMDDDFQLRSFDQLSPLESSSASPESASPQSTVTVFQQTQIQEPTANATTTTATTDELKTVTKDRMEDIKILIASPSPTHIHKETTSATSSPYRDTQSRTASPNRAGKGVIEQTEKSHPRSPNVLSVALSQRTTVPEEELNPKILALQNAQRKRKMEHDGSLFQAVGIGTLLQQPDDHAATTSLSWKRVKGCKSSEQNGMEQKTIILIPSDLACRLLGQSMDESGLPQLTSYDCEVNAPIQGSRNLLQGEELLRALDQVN
Chain of Bile acid receptor (Homo sapiens) (Q96RI1 whole entry, looked up): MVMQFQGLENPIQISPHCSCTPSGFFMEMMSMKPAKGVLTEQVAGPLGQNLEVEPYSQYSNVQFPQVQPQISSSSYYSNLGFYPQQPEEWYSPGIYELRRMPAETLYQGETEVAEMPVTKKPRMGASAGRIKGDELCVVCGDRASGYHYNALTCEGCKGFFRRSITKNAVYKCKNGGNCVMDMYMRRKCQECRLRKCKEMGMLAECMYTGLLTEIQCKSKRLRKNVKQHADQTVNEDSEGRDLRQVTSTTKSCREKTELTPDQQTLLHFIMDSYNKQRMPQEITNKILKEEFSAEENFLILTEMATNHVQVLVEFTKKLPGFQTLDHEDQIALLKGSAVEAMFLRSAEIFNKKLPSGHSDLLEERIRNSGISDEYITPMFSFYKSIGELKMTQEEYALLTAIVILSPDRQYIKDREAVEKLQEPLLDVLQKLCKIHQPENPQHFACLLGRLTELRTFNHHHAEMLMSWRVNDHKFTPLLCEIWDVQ
Chain of Heat shock factor protein 1 (Homo sapiens) (Q00613 whole entry, looked up): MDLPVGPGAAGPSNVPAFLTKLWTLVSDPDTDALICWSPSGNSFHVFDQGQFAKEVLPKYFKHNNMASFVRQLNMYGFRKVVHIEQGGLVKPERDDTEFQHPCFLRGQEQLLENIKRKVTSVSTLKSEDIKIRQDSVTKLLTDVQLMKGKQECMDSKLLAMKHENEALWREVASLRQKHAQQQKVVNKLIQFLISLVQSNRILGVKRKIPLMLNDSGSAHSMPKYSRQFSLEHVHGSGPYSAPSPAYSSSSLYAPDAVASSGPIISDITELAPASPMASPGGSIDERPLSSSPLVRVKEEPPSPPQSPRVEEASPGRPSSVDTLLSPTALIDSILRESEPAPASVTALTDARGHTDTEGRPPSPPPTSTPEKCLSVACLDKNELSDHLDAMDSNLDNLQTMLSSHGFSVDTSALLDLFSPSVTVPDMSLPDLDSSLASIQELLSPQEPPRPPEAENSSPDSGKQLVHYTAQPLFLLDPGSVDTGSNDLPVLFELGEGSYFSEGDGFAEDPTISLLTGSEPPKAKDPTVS

For the compound `CCN(CC)c1nc(C)cc(OP(=S)(OC)OC)n1`, the result in experiment [1], in [2], in experiment [4], in experiment [6], in experiment [7] and in experiment [8] was inactive. The compound was classed as inactive in experiment [9], in experiment [10], in [11], in [12], in experiment [13] and in [15]. In addition, the AC50 in experiment [3] is 50 µM (active); in experiment [5], 12.7 µM (active); in [14] it was 50 µM (active).

As to `CC1(C)C(C(=O)OC(C#N)c2cccc(Oc3ccccc3)c2)C1(C)C` (configuration not stated), the compound was classed as inactive in experiment [1], in experiment [2], in [3], in [4], in experiment [5] and in experiment [6]. Also, the compound was called inactive in experiment [7], in experiment [8], in experiment [9], in experiment [10], in experiment [16] and in [11]. In addition, the compound was classed as inactive in experiment [12], in experiment [13], in [14] and in experiment [15]. The AC50 in experiment [17] is 10.8 µM (active).

With `COCC(C)N(C(=O)CCl)c1c(C)csc1C` (configuration not stated), the compound was classed as inactive in experiment [1], in experiment [2], in [3], in [4], in experiment [5] and in experiment [6]. Also, the compound was classed as inactive in experiment [7], in experiment [8], in experiment [9], in [10], in [16] and in experiment [11]. In addition, the result in experiment [12], in [13], in [14], in experiment [15] and in [18] was inactive.

Turning to `COC(=O)N(C(=O)N1CO[C@@]2(C(=O)OC)Cc3cc(Cl)ccc3C2=N1)c1ccc(OC(F)(F)F)cc1`, the compound was classed as inactive in [1], in experiment [2], in experiment [3], in experiment [4], in experiment [5] and in [6]. The outcome in [7], in [8], in experiment [9], in experiment [10], in experiment [11] and in experiment [12] was inactive. In addition, the result in [13], in [14] and in [15] was inactive.

Take `CCNP(=S)(OC)O/C(C)=C/C(=O)OC(C)C` (configuration not stated): the compound was called inactive in experiment [1], in experiment [2], in experiment [3], in experiment [4], in experiment [6] and in experiment [7]. In addition, the result in experiment [8], in experiment [9], in [10], in experiment [11], in [12] and in experiment [13] was inactive. The call in experiment [14], in experiment [15] and in [17] was inactive. The AC50 in [5] is 13.4 µM (active).

Consider `CCOC(=O)C(C)OC(=O)c1cc(Oc2ccc(C(F)(F)F)cc2Cl)ccc1[N+](=O)[O-]` (configuration not stated), for which the compound was called inactive in experiment [1], in experiment [2], in [3], in [4], in [6] and in [7]. In addition, the outcome in experiment [8], in experiment [9], in [10], in [19], in experiment [11] and in experiment [12] was inactive. Moreover, the call in experiment [13], in [14], in experiment [15] and in [18] was inactive. Further, the AC50 in experiment [5] was 34.1 µM (active).
